Common to all, as to assay: NCI-60 one-dose screen, 48 h (100 = growth as untreated, 0 = no growth, -100 = all killed)
One assay has as its system HCT-15 colon. The note with it: 10 µM unless noted.
The subject of the next assay is HT29 colon. The note with it: 10 µM unless noted.
A further assay has as its system SNB-19 CNS. The note with it: 10 µM unless noted.
The next assay relates to U251 CNS. The note with it: 10 µM unless noted.
A further assay has as its system PC-3 prostate. The note with it: 10 µM unless noted.
For the next assay, the system named is SK-MEL-5 melanoma. The note with it: 10 µM unless noted.
Another assay has as its system UACC-62 melanoma. The note with it: 10 µM unless noted.
The subject of another assay is LOX IMVI melanoma. The note with it: 10 µM unless noted.
Another assay relates to SK-MEL-28 melanoma. The note with it: 10 µM unless noted.
A further assay deals with SK-MEL-2 melanoma. The note with it: 10 µM unless noted.
In the next assay the test system is EKVX NSCLC. The note with it: 10 µM unless noted.
A further assay concerns SN12C renal. The note with it: 10 µM unless noted.
A further assay deals with UO-31 renal. The note with it: 10 µM unless noted.
Another assay concerns TK-10 renal. The note with it: 10 µM unless noted.
A further assay concerns ACHN renal. The note with it: 10 µM unless noted.
For the next assay, the system named is CAKI-1 renal. The note with it: 10 µM unless noted.
Another assay concerns HL-60(TB) leukemia. The note with it: 10 µM unless noted.
For another assay, the system named is CCRF-CEM leukemia. The note with it: 10 µM unless noted.
A further assay concerns A498 renal. The note with it: 10 µM.
The next assay has as its system SNB-75 CNS. The note with it: 10 µM unless noted.

About 83,000 compounds went through this panel and 20% of them were active in at least one assay; those are over-represented in the sample as a whole.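 Cells were grown in 96-well plates and exposed to the test compound at a single concentration for 48 hours; results are reported as percent growth, with values below 10 considered active.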 A number with no mark means an inactive call. Calls of active or inactive are those of the source.

With `C[C@@]12CC=C3c4nc(Nc5cccc(O)c5)sc4CC[C@]3(C)[C@H]1CC[C@]1(C)C(=O)CC[C@@H]21`, the growth with HCT-15 colon was -47.9% (active); with HT29 colon it was -29% (active); with SNB-19 CNS, 57.9%; in the assay on U251 CNS, 18.8%; in the assay with PC-3 prostate, 28.1%; in the assay with SK-MEL-5 melanoma it was 64.8%. For the same compound, the growth with UACC-62 melanoma was 28.8%; in the assay on LOX IMVI melanoma it was -52.7% (active); in the assay with SK-MEL-28 melanoma it was 41.2%; in the assay with SK-MEL-2 melanoma, 29.1%; in the assay with EKVX NSCLC it was 71.4%; with SN12C renal, 46.5%. Moreover, the growth in the assay with UO-31 renal was 22.2%; with TK-10 renal, 10.2%; in the assay with ACHN renal, 5.12% (active); with CAKI-1 renal, 37.1%; in the assay on HL-60(TB) leukemia, 46%; in the assay on CCRF-CEM leukemia, 13%.
As to `O=C(N/N=C/c1ccc(N(CCCl)CCCl)cc1)c1cccc2ccccc12`, the growth in the assay on HCT-15 colon is 56.1%; with HT29 colon, 39.4%; in the assay on SNB-19 CNS, 80.6%; in the assay with U251 CNS, 60.9%; in the assay with PC-3 prostate, 61.5%; with SK-MEL-5 melanoma, 70.6%. Also, the growth in the assay with UACC-62 melanoma was 46.5%; in the assay on LOX IMVI melanoma, 61.3%; in the assay with SK-MEL-28 melanoma, 83%; in the assay with SK-MEL-2 melanoma it was 81.2%; with EKVX NSCLC it was 85.2%; with SN12C renal it was 73.8%. For the same compound, the growth in the assay with UO-31 renal is 78.7%; with TK-10 renal, 87.7%; with ACHN renal, 80.7%; in the assay with CAKI-1 renal, 80.5%; with A498 renal it was -9.28% (active); with HL-60(TB) leukemia it was 29.5%. The growth with CCRF-CEM leukemia was 56.6%.
`Cc1ccc(N2COOC3(OOC2)C2CC4CC(C2)CC3C4)cc1`: the growth with HCT-15 colon was 96.6%; with HT29 colon, 97.5%; in the assay on SNB-19 CNS it was 106%; with U251 CNS it was 96.1%; in the assay with PC-3 prostate it was 93.5%; with SK-MEL-5 melanoma, 90.5%. Also, the growth was 109% in the assay with UACC-62 melanoma; -61.6% (active) in the assay with LOX IMVI melanoma; 103% in the assay with SK-MEL-28 melanoma; 104% with SK-MEL-2 melanoma; 93% in the assay on EKVX NSCLC; 106% with SN12C renal. Further, the growth is 20.7% in the assay on UO-31 renal; 98.7% with TK-10 renal; 97.7% in the assay on ACHN renal; 53.7% in the assay on CAKI-1 renal; 88.4% in the assay with A498 renal; 66.6% in the assay with HL-60(TB) leukemia. In the assay with CCRF-CEM leukemia, the growth is 107%.
Regarding `COc1ccc(S(=O)(=O)N(Cc2ccc3c(c2)C=CC(C)(C)O3)c2ccccc2)cc1OC`, the growth is 74.9% in the assay on HCT-15 colon; 72.9% with HT29 colon; 93.7% in the assay with SNB-19 CNS; 89.1% in the assay with U251 CNS; 73.7% in the assay on PC-3 prostate; 3.42% (active) in the assay with SK-MEL-5 melanoma. The growth was 79.1% in the assay on UACC-62 melanoma; 74.2% with LOX IMVI melanoma; 67.9% in the assay on SK-MEL-28 melanoma; 97.1% with SK-MEL-2 melanoma; 58.1% in the assay with EKVX NSCLC; 95.9% in the assay on SN12C renal. Besides, the growth with UO-31 renal is 67.4%; with TK-10 renal, 102%; in the assay with ACHN renal, 61.3%; in the assay with CAKI-1 renal, 61.7%; in the assay with A498 renal, 77.8%; with HL-60(TB) leukemia it was 70.6%. Moreover, the growth in the assay on CCRF-CEM leukemia is 72%.
For `CCn1cnc2c(Nc3cccc(Cl)c3)nc(N[C@@H]3CCCC[C@@H]3N)nc21`, the growth in the assay with HCT-15 colon was 6.27% (active); in the assay on HT29 colon, -4.11% (active); in the assay on SNB-19 CNS, 7.42% (active); with U251 CNS, 6.89% (active); in the assay on PC-3 prostate it was 4.71% (active); with SK-MEL-5 melanoma, -26.5% (active). Besides, the growth is 10.2% with UACC-62 melanoma; -8.41% (active) in the assay with LOX IMVI melanoma; 22.8% in the assay on SK-MEL-28 melanoma; -1.69% (active) in the assay on SK-MEL-2 melanoma; 11.8% in the assay on EKVX NSCLC; 6.96% (active) with SN12C renal. Also, the growth was -13.3% (active) with UO-31 renal; 13.5% in the assay with TK-10 renal; 0.47% (active) in the assay on ACHN renal; 25.1% with CAKI-1 renal; -51.6% (active) in the assay with HL-60(TB) leukemia; 2.54% (active) with CCRF-CEM leukemia.
Turning to `C/C(=C\c1ccn(-c2ccc(N)c(F)c2)n1)[C@@H]1C[C@@H]2O[C@]2(C)CCC[C@H](C)[C@H](O)[C@@H](C)C(=O)C(C)(C)[C@@H](O)CC(=O)O1`, the growth is 11.4% with HCT-15 colon; 14.9% in the assay on HT29 colon; 38.4% with SNB-19 CNS; 24% in the assay with U251 CNS; 14.7% with PC-3 prostate; 14.7% in the assay with SK-MEL-5 melanoma. Moreover, the growth in the assay with UACC-62 melanoma is 21.7%; in the assay on LOX IMVI melanoma, 32.4%; with SK-MEL-28 melanoma it was 58.3%; with SK-MEL-2 melanoma it was 23.2%; with EKVX NSCLC it was 42.2%; with SN12C renal, 35.7%. In addition, the growth in the assay with TK-10 renal was 44.6%; with ACHN renal, 44.6%; in the assay on CAKI-1 renal, 37.5%; in the assay on A498 renal it was 13%.
Consider `O=[N+]([O-])c1ccc(OP(=O)(CCl)N(CCCl)CCCl)cc1` (stereo unspecified), for which the growth in the assay with HCT-15 colon is 90.3%; in the assay with HT29 colon, 86.8%; with SNB-19 CNS it was 111%; with U251 CNS, 96.1%; in the assay on SK-MEL-5 melanoma, 107%; in the assay on UACC-62 melanoma, 104%. For the same compound, the growth is 98.4% in the assay with LOX IMVI melanoma; 106% with SK-MEL-28 melanoma; 81.9% with SK-MEL-2 melanoma; 112% in the assay on SN12C renal; 84.4% with UO-31 renal; 99.6% in the assay with TK-10 renal. The growth was 101% in the assay with ACHN renal, 95.2% in the assay on CAKI-1 renal, 109% with A498 renal and 94.4% with HL-60(TB) leukemia.
For `O=C(N/N=C\c1ccc(N(CCCl)CCCl)cc1Cl)c1cccnc1`, the growth is 79.9% in the assay on HCT-15 colon; 86.6% in the assay with SNB-75 CNS; 89% with SNB-19 CNS; 65.2% in the assay with U251 CNS; 72.6% in the assay with SK-MEL-5 melanoma; -40.4% (active) in the assay on UACC-62 melanoma. The growth is 87.1% with LOX IMVI melanoma; 98.5% in the assay with SK-MEL-28 melanoma; 27.2% in the assay on SK-MEL-2 melanoma; 103% in the assay on EKVX NSCLC; 79.2% with SN12C renal; 88% in the assay on UO-31 renal. Moreover, the growth in the assay on TK-10 renal is 6.39% (active); with CAKI-1 renal it was 69.3%; with A498 renal, -93.6% (active); in the assay with HL-60(TB) leukemia, 91.8%.
Take `CC(C)[C@@H]1NC(=O)[C@]2(C)CSC(=N2)c2csc(n2)CNC(=O)C[C@@H](/C=C/CCS)OC1=O`: the growth was 58.6% in the assay on HCT-15 colon; 29.1% in the assay on SNB-75 CNS; 22.3% in the assay on SNB-19 CNS; -62.1% (active) in the assay on U251 CNS; 17% in the assay on PC-3 prostate; -81.2% (active) in the assay with SK-MEL-5 melanoma. In addition, the growth in the assay with UACC-62 melanoma was -42.2% (active); in the assay on LOX IMVI melanoma it was -93.1% (active); in the assay with SK-MEL-28 melanoma it was 5.48% (active); in the assay on SK-MEL-2 melanoma, -28.2% (active); in the assay with EKVX NSCLC, 32.4%; in the assay with SN12C renal it was 31.7%. Moreover, the growth was 10.4% in the assay with UO-31 renal, -74.8% (active) with A498 renal and 9.97% (active) in the assay on CCRF-CEM leukemia.

Source of the values: PubChem BioAssay (NCI).
